AmpC no deterg: blocks E. coli AmpC beta-lactamase in detergent-free assay; P00811; AmpC nitrocefin hydrolysis, absorbance 480 nm, 0.0001% Triton; Potency, µM (titrated, usually from 57.1 µM), usual class: inhibitors; 330,000 compounds, 0.52% hits; also: nearly all actives have a fitted effect of over 20% in size
Target sequence (P00811 whole entry, looked up): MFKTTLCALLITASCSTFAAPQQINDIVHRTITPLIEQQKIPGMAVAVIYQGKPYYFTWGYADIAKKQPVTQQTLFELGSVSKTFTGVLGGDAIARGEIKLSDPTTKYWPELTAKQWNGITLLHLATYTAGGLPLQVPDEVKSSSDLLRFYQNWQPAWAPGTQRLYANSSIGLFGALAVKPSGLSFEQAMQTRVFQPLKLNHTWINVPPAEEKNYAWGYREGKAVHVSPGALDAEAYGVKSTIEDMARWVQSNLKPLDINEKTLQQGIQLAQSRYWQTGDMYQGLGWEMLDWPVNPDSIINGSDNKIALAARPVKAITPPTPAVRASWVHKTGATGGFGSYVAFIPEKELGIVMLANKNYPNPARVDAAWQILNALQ
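AmpC (5.3 nM in the dispensed reagent) in 20 mM phosphate pH 7.0 with 0.01% (detergent screen) or 0.0001% Triton X-100 was preincubated with compounds for 15 min at room temperature. Nitrocefin was then added from an 800 uM solution, and hydrolysis was followed at 480 nm.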
Shiga toxin inh: blocks Shiga toxin action in Vero cells; AID 2315; inhibition, % at 38.7 µM; 290,000 compounds, 9.2% hits; Vero cells, Shiga toxin protein synthesis inhibition reporter; in the data active = inhibition mostly above about 28%, no sharp cut-off; inactive = mostly below about 43%
AmpC detergent: AmpC beta-lactamase inhibition with detergent present; AmpC hydrolysis of nitrocefin, absorbance 480 nm, 0.01% Triton; Potency, µM (series often up to 114 µM), usual class: inhibitors; 370,000 compounds, 0.041% hits; AID 485294; also: nearly all actives have a fitted effect of over 25% in size
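AmpC (5.3 nM in the dispensed reagent) in 20 mM phosphate pH 7.0 with 0.01% (detergent screen) or 0.0001% Triton X-100 was preincubated with compounds for 15 min at room temperature. Nitrocefin was then added from an 800 uM solution, and hydrolysis was followed at 480 nm.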
CHX counter: counter-screen for Shiga toxin inhibitors: cycloheximide protein synthesis inhibition; AID 2314; 300,000 compounds, 12% hits; max response, %; cell reporter, cycloheximide protein synthesis inhibition counterscreen; in the data active = max response mostly above about 13%, no sharp cut-off; inactive = mostly below about 14%; also: read at 38.3 µM for the half of the compounds with a filed dose
NS1 inh: inhibitors of influenza NS1 protein function; Potency, µM (top dose mostly 46.1 µM); 270,000 compounds, 0.4% hits; AID 2326; calls by dose curve; also: actives are rising curves; nearly all actives have a fitted effect of over 50% in size
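Recovery from NS1-induced slow growth read by OD600 in budding yeast switched to galactose assay medium (pH 6.0, -URA) at 1:100 dilution. Compound 23 nl per well; the matching strain lacking NS1 serves as control.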
Hits are given with their value. This is one part of a sample in which hits are shown more often than they occur. Unless noted, calls follow the shape of the dose curve; as a rule, active = well fitted curve in the direction sought with a large enough effect; inconclusive = small, poorly fitted or top-dose-only effect, or another doubt; inactive = no such curve, though single readings can be large; an effect the other way counts as inactive or inconclusive.

`COC(=O)c1cc2c(ccn2-c2ccc(F)cc2)n1Cc1ccc(OC)cc1` gave AmpC no deterg inactive, Shiga toxin inh 53.9, AmpC detergent inactive, CHX counter 46.9 and NS1 inh inactive.
`O=C(CN1C=NS(=O)(=O)c2ccc(C(F)(F)F)cc21)Nc1cccc(C(F)(F)F)c1` gave AmpC detergent inactive.
`CCOc1ccc(N(C)S(=O)(=O)c2ccc3c(c2)C(C)(C)C(=O)N3C)cc1` gave AmpC detergent inactive.
`COc1ccc(C(=O)Nn2cnc3scc(-c4cccs4)c3c2=O)c(O)c1` gave AmpC no deterg inactive, Shiga toxin inh 116.3, AmpC detergent inactive, CHX counter 30.8 and NS1 inh inactive.
`CC(/C=C/c1ccc2c(c1)OCO2)=N\NC(=O)c1ccccc1` gave AmpC no deterg inactive, Shiga toxin inh 152, AmpC detergent inactive and CHX counter 41.
For Cc1c(O)nc(SCC(=O)Nc2ccc3c4c(cccc24)CC3)n(-c2ccc(F)cc2)c1=O the results were AmpC no deterg 28.2µM, Shiga toxin inh inactive, AmpC detergent inactive, CHX counter inactive and NS1 inh inactive.
`COc1ccc(/C=C2\Oc3cc(OCC(N)=O)ccc3C2=O)cc1OC` gave AmpC no deterg inactive, Shiga toxin inh inactive, AmpC detergent inactive, CHX counter inactive and NS1 inh inactive.
`Cc1cc(Br)c2c(c1)=C(c1sc(N3CCCCCC3)nc1O)C(=O)N=2` gave AmpC no deterg inconclusive, Shiga toxin inh 63, AmpC detergent inactive, CHX counter 17 and NS1 inh inactive.
`CCOC(=O)CC(=O)Nc1ccc(C(=O)OCC)cc1` gave AmpC no deterg inactive, Shiga toxin inh inactive, AmpC detergent inactive, CHX counter inactive and NS1 inh inactive.
`O=C(Nc1ccc2c(c1)OCCO2)C1CCN(S(=O)(=O)c2cccc3nsnc23)CC1` gave AmpC no deterg inactive, Shiga toxin inh inactive, AmpC detergent inactive, CHX counter inactive and NS1 inh inactive.
CCOc1ccccc1NCc1nnc2n1CCCCC2 was read as AmpC detergent inactive.
For COc1cc(CNCc2c(C(=O)O)c(C)n(Cc3cccc(Cl)c3)c2C)cc(OC)c1OC the results were AmpC detergent inactive.
Screening CC(=O)c1ccc(NC(=O)C(C)OC(=O)c2ccc3c(c2)nc(C)n3-c2ccccc2)cc1 (stereo not drawn) returned AmpC no deterg inactive, Shiga toxin inh 45, AmpC detergent inactive, CHX counter 29 and NS1 inh inactive.
For COc1ccc2c(c1)cc(C(O)c1ccccn1)n2S(=O)(=O)c1ccccc1 (stereo not drawn) the results were AmpC no deterg inactive, Shiga toxin inh 41, AmpC detergent inactive, CHX counter 19 and NS1 inh inactive.
N#Cc1c(N2CCOCC2)nsc1-c1ccccc1 was read as AmpC no deterg inactive, Shiga toxin inh 75.2, AmpC detergent inactive, CHX counter 40.1 and NS1 inh inactive.
For C=CCn1c(=NC(=O)C2COc3ccccc3O2)sc2cc(S(N)(=O)=O)ccc21 (stereo not drawn) the results were AmpC no deterg inactive, Shiga toxin inh inactive, AmpC detergent inconclusive, CHX counter inactive and NS1 inh inactive.
`O=C(Nc1cccc(C(F)(F)F)c1)c1cncs1` gave AmpC no deterg inactive, Shiga toxin inh inactive, AmpC detergent inactive, CHX counter inactive and NS1 inh inactive.
Screening CCCc1cc(C(=O)OC)c(NC(=O)c2cc(C)on2)s1 returned AmpC no deterg inactive, Shiga toxin inh inactive, AmpC detergent inactive, CHX counter inactive and NS1 inh inactive.
O=C(c1ccco1)N1CCN(c2c([N+](=O)[O-])nn(-c3cccc(Cl)c3)[n+]2[O-])CC1 was read as AmpC no deterg inactive, Shiga toxin inh inactive, AmpC detergent inactive and CHX counter 14.
For N#Cc1c(NC(=O)CCC(=O)O)sc2c1CCCC2 the results were AmpC no deterg inactive, Shiga toxin inh inactive, AmpC detergent inactive, CHX counter inactive and NS1 inh inactive.
For CC(C)CCOc1ccc(C2CC(=O)N(C)C2=O)cc1 (stereo not drawn) the results were AmpC no deterg inactive, Shiga toxin inh inactive, AmpC detergent inactive, CHX counter 21 and NS1 inh inactive.
`CNC(C(=O)c1ccccc1)C(OC)c1ccc(C)cc1` (stereo not drawn) gave AmpC no deterg inactive, Shiga toxin inh 44, AmpC detergent inconclusive, CHX counter 11 and NS1 inh inactive.
Screening CCOc1ccc(NC(=O)C2C3CC/C=C\CCC32)cc1 (stereo not drawn) returned AmpC no deterg inactive, Shiga toxin inh inactive, AmpC detergent inactive, CHX counter 17 and NS1 inh inactive.
`O=C(O)c1cc(-c2ccccn2)n[nH]1` gave AmpC no deterg inactive, Shiga toxin inh inactive, AmpC detergent inconclusive, CHX counter inactive and NS1 inh inactive.
For COc1ccc(/C=C\c2onc(C)c2S(=O)(=O)N2CCC(C(=O)Nc3ccc(F)cc3F)CC2)cc1 the results were AmpC detergent inactive.
